Experimental data taken from PubChem BioAssay AID1259417 (TB Discovery Research, Infectious Disease Research Institute, 2018).
The whole screen tested about 1,100 compounds, of which about 760 (69%) were called active. How the calls were made is not given here. So high a share suggests a set chosen from earlier hits. Some of the results follow.

Experiment: M. tuberculosis growth inhibition, HTS (AID 1259417);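 further: bacteria grown with compound for 5 days at 37 °C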
Conditions: stronger effect = higher value, concentration not given here
[1] = M. tuberculosis DsRed fluorescence growth inhibition
[2] = M. tuberculosis growth inhibition

NC(=O)c1c(NC(=O)c2cc3ccccc3oc2=O)sc2c1CCCCCC2
inhibition [1]: 3.53% (inactive)
inhibition [2]: -10.8%

O=S1(=O)C=C(Sc2nnc(-c3ccccc3)o2)c2ccccc21
inhibition [1]: 100% (active)
inhibition [2]: 101%

COc1ccc(Cn2c(=O)c3c(n4cnnc24)-c2ccccc2CC32CCCCC2)cc1
inhibition [1]: 21.7% (inactive)
inhibition [2]: 2.83%

Cc1cc(C)cc(Nc2cc(C)nc3c(-c4ccccc4)cnn23)c1
inhibition [1]: 5.66% (inactive)
inhibition [2]: 21.5%

CCOc1ccc(C(=O)Nc2nnc(-c3ccccn3)o2)cc1
inhibition [1]: 3.93% (inactive)
inhibition [2]: -4.77%

CC(C)C(=O)N1CCN(c2ccccc2NC(=O)c2ccc([N+](=O)[O-])o2)CC1
inhibition [1]: 19.7% (inactive)
inhibition [2]: 5.43%

Cc1cc(OCc2nnc(SCC(=O)OC3CCCCC3)o2)ccc1Cl
inhibition [1]: 94% (active)
inhibition [2]: 94.6%

COc1ccccc1N1C(=O)c2cccc3cc([N+](=O)[O-])cc(c23)C1=O
inhibition [1]: 89.8% (active)
inhibition [2]: 95.8%

Cc1cc(OCCCn2ccnc2)ccc1Cl
inhibition [1]: 98.9% (active)
inhibition [2]: 99.6%

CCOC(=O)c1ccc2nc(C)cc(Nc3ccc(N4CCCCC4)cc3)c2c1
inhibition [1]: 100% (active)
inhibition [2]: 100%

CC(C)OC(=O)CSc1nnc(-c2ccc(Cl)cc2Cl)o1
inhibition [1]: 73% (active)
inhibition [2]: 86.2%

CCOC(=O)CSc1n[nH]c(-c2ccc(Cl)cc2)n1
inhibition [1]: 17.9% (active)
inhibition [2]: 58%

Clc1ccc(OCc2ccccc2Cl)c(CNC2CCCCC2)c1
inhibition [1]: 99.2% (active)
inhibition [2]: 99.3%

CC(Nc1nc(N2CCN(C(=O)c3ccc(Cl)cc3)CC2)nc2ccccc12)c1ccccc1 (configuration not stated)
inhibition [1]: 0.606% (inactive)
inhibition [2]: -19.8%

CCOC(=O)COc1ccc(S(=O)(=O)Nc2cccc(Cl)c2C)cc1
inhibition [1]: 14.4% (active)
inhibition [2]: 55.5%

O=C(Nc1nnc(-c2ccc3c(c2)CCCC3)o1)c1ccccc1Cl
inhibition [1]: -2.21% (inactive)
inhibition [2]: -7.28%

C=CCn1c(-c2cccs2)nc2ccccc21
inhibition [1]: 97.1% (active)
inhibition [2]: 100%

CCOC(=O)c1c(NC(=O)c2c(F)c(F)c(F)c(F)c2F)sc(C(=O)OC)c1C
inhibition [1]: 99.4% (active)
inhibition [2]: 97.6%

CCC(C(=O)Nc1ccc(CC(=O)OC)cc1)c1ccccc1 (configuration not stated)
inhibition [1]: 70.5% (active)
inhibition [2]: 93.3%

COc1cccc(-n2nnnc2S(C)(=O)=O)c1
inhibition [1]: 99.7% (active)
inhibition [2]: 100%

CC(=O)Nc1nc2ccccc2n1Cc1ccccc1
inhibition [1]: 81.5% (active)
inhibition [2]: 85.5%

CCOC(=O)C1CCCN(c2ccc([N+](=O)[O-])c3nonc23)C1 (configuration not stated)
inhibition [1]: 29.3% (active)
inhibition [2]: 67.6%

CSc1ccc2nc(Nc3nc4ccc(NC(C)=O)cc4s3)sc2c1
inhibition [1]: 2.19% (inactive)
inhibition [2]: 1.87%

O=C(C=Cc1cccs1)N(CCCn1ccnc1)c1nc2ccccc2s1
inhibition [1]: 98.3% (active)
inhibition [2]: 99.1%

CCCOc1ccc(Nc2cc(C)nc3ccc(Cl)cc23)cc1
inhibition [1]: 101% (active)
inhibition [2]: 101%

CS(=O)(=O)Nc1cccc(C2=NN(c3nc(-c4ccccc4)c4cc(Cl)ccc4n3)C(c3ccco3)C2)c1 (configuration not stated)
inhibition [1]: 7.39% (inactive)
inhibition [2]: -23.7%

Cc1c(Cc2ccc(Cl)cc2)c(NCCCN(C)C)n2c(nc3ccccc32)c1C#N
inhibition [1]: 14.4% (inactive)
inhibition [2]: -9.38%

Cc1ccc(-c2ccc(C=CC(=O)c3ccco3)o2)cc1
inhibition [1]: 9.38% (inactive)
inhibition [2]: 20.8%

O=C(CSc1ccc(Br)cc1)Nc1cccc(Cl)c1
inhibition [1]: 7.93% (inactive)
inhibition [2]: 16.8%

CCOC(=O)COc1ccc(S(=O)(=O)Nc2c(C)cccc2CC)cc1
inhibition [1]: 53% (active)
inhibition [2]: 92.2%

COc1ccccc1-c1nnc(Nc2nc3c(F)cccc3s2)o1
inhibition [1]: 30.8% (active)
inhibition [2]: 84.8%

COC(=O)C(C)Oc1ccc2c(=O)c(Oc3ccccc3Br)coc2c1 (configuration not stated)
inhibition [1]: 59.3% (active)
inhibition [2]: 82.3%

CC1=NN(C(=O)c2ccccc2)C(O)(c2ccncc2)C1 (configuration not stated)
inhibition [1]: 97.7% (active)
inhibition [2]: 94.3%

CCc1ccc(Oc2coc3cc(OC(C)C(=O)OC)ccc3c2=O)cc1 (configuration not stated)
inhibition [1]: 65.1% (active)
inhibition [2]: 92.2%

Cn1c(Sc2cnn(-c3ccccc3)c(=O)c2Br)nnc1-c1ccccc1
inhibition [1]: 49.6% (active)
inhibition [2]: 70.7%

Cc1ccc(C(=O)NCCC2=CCCCC2)cc1I
inhibition [1]: 81.3% (active)
inhibition [2]: 52.7%

CNc1nc(N2CCc3ccccc32)ncc1F
inhibition [1]: 100% (active)
inhibition [2]: 99.7%

O=C(c1ccc(Cl)cc1)c1ccc(OCC(O)CN2CCN(Cc3ccccc3)CC2)cc1 (configuration not stated)
inhibition [1]: 8.82% (inactive)
inhibition [2]: -14%

Cc1cc2ncn(CCOc3ccc(Cl)cc3)c2cc1C
inhibition [1]: 88.3% (active)
inhibition [2]: 95.9%

Cc1ccc(NC(=S)c2ccccn2)cc1
inhibition [1]: 101% (active)
inhibition [2]: 101%

O=C(Nc1nnc(-c2ccccc2Cl)o1)c1ccco1
inhibition [1]: -3.23% (inactive)
inhibition [2]: -7.63%

CCOC(=O)CNC(=O)CSc1ncnc2c1nnn2Cc1ccccc1F
inhibition [1]: 17.3% (inactive)
inhibition [2]: 22.5%

C=CCOC(=O)COc1ccc2c(C)c(-c3ccccc3)c(=O)oc2c1
inhibition [1]: 71.8% (active)
inhibition [2]: 92.5%

Cc1ccc2c(C)nc(Nc3nc(CSc4nc5ccccc5s4)cc(=O)[nH]3)nc2c1
inhibition [1]: -4.65% (inactive)
inhibition [2]: -12.8%

Cc1ccc(-c2nn(-c3ccccc3)cc2CNCc2ccccc2)cc1
inhibition [1]: 33.4% (active)
inhibition [2]: 66.5%

Cc1cc(=O)[nH]c(-n2nc(C)cc2C)n1
inhibition [1]: 91.4% (active)
inhibition [2]: 94.9%

Cc1nn(Cc2ccccc2Cl)c2sc(C(=O)NCc3ccc4c(c3)OCO4)cc12
inhibition [1]: -3.53% (inactive)
inhibition [2]: -15.9%

O=C(CSc1nnc(-c2cccnc2)o1)N1CCC(Cc2ccccc2)CC1
inhibition [1]: 95.4% (active)
inhibition [2]: 86.2%

NC(=O)c1c(NC(=O)c2cc(Cl)ccc2Cl)sc2c1CCCCCC2
inhibition [1]: -5.89% (inactive)
inhibition [2]: -25.5%

COC(=O)COc1ccc(-c2ccc(F)cc2)cc1C=O
inhibition [1]: 39.2% (active)
inhibition [2]: 85.5%

Cc1cccc(OCC(O)CN2CCN(C(c3ccccc3)c3ccccc3)CC2)c1C (configuration not stated)
inhibition [1]: -6.14% (inactive)
inhibition [2]: -29.9%

O=C(CCNc1ccc(-c2ccccc2)cc1)c1ccco1
inhibition [1]: 34.2% (active)
inhibition [2]: 84.3%

CCCn1nnc(NC(=O)COc2ccc(C3CCCCC3)cc2)n1
inhibition [1]: 26.3% (active)
inhibition [2]: 72.9%

COc1ccc(-c2nsc(SCC(=O)NCc3ccco3)n2)cc1
inhibition [1]: 93.1% (active)
inhibition [2]: 66.6%

Cc1ccc2nc(NNC(=O)c3cc4ccccc4oc3=O)sc2c1
inhibition [1]: -1.04% (inactive)
inhibition [2]: 10.6%

COC(=O)CSc1ccnc2cc(Cl)ccc12
inhibition [1]: 27% (active)
inhibition [2]: 74.4%

O=C(Nc1ccccc1-c1ccccc1)C(Cl)(Cl)Cl
inhibition [1]: 100% (active)
inhibition [2]: 99.6%

Cc1cccc(NC(=S)NCCN2CCN(c3ccc(F)c(Cl)c3)CC2)c1C
inhibition [1]: 9.39% (inactive)
inhibition [2]: -14%

Cc1ccc(C(C)C)c(OCc2nn(CC(=O)c3ccc(OC(F)F)cc3)c3[n+]2CCCCC3)c1
inhibition [1]: 100% (active)
inhibition [2]: 99.1%

CCn1nnc(NC(=O)COc2ccc(C3CCCCC3)cc2)n1
inhibition [1]: 37% (active)
inhibition [2]: 86.6%

Cc1ccccc1C(=O)Nc1sc2c(c1C(=O)NCCO)CCC(C(C)(C)C)C2 (configuration not stated)
inhibition [1]: 5.07% (inactive)
inhibition [2]: -17.9%

Cc1cccc(C)c1OCc1nnc(SCC(=O)NCCc2ccccc2)o1
inhibition [1]: 84.2% (active)
inhibition [2]: 73.9%

Cc1nc2ccc(C(=O)OCc3nnc(-c4ccccc4)o3)cc2nc1C
inhibition [1]: -4.41% (inactive)
inhibition [2]: 0.442%

Cc1ccc(NC(=O)c2ccc(OCC(=O)OC3CCCCC3)cc2)cc1
inhibition [1]: 53.4% (active)
inhibition [2]: 78.1%

CC1CCN(c2ccc(NC(=O)c3ccc([N+](=O)[O-])o3)cc2)CC1
inhibition [1]: 98.8% (active)
inhibition [2]: 98.7%

O=c1c2ccccc2nc(C=Cc2ccc([N+](=O)[O-])o2)n1-c1cccc(O)c1
inhibition [1]: 6.18% (inactive)
inhibition [2]: -1.52%

Cc1ccc(Nc2nc(N3CCN(C)CC3)nc(N)c2[N+](=O)[O-])cc1C
inhibition [1]: 61.4% (active)
inhibition [2]: 61.7%

COC(=O)c1c(NC(=O)c2cccc(OC)c2)sc2c1C(C(=O)OC)CC2 (configuration not stated)
inhibition [1]: 1.52% (inactive)
inhibition [2]: -13.4%

CC(C)(C)c1ccc(-n2c(=O)[nH]c3c(C(N)=O)nc(CCc4ccccc4)nc32)cc1
inhibition [1]: 2.16% (inactive)
inhibition [2]: -28.9%

Cc1ccc(C)c(N=Nc2nc3ccccc3n2C)c1
inhibition [1]: 100% (active)
inhibition [2]: 99.1%

CC12CC3CC(C)(C1)CC(CNCc1ccccc1O)(C3)C2
inhibition [1]: 98.9% (active)
inhibition [2]: 99.3%

COC(=O)CSc1nc2ccccc2nc1SCC(=O)OC
inhibition [1]: 11.6% (active)
inhibition [2]: 37.2%

COc1ccc(OC)c(NC(=O)c2cc3cc(Br)ccc3oc2=O)c1
inhibition [1]: 9.39% (active)
inhibition [2]: 46.5%

COc1ccc(-c2c(C)[nH]n3c(=O)c(Cc4ccccc4)c(C)nc23)cc1
inhibition [1]: 96.2% (active)
inhibition [2]: 81.3%

O=C(Cn1nc(CNc2ccc(Cl)cc2)[n+]2c1CCCCC2)c1ccc(Br)cc1
inhibition [1]: 92.9% (active)
inhibition [2]: 94.4%

COc1ccc(Cc2nnc(SCC(=O)NCc3ccco3)o2)cc1
inhibition [1]: 32.4% (active)
inhibition [2]: 54.8%

O=C(Oc1ccc(Cl)cc1)c1ccc(N2CCOCC2)c([N+](=O)[O-])c1
inhibition [1]: 4.2% (inactive)
inhibition [2]: 24.6%

Cc1[nH]c2ccccc2c1SCCNC(=O)c1cc2ccccc2oc1=O
inhibition [1]: 5.93% (inactive)
inhibition [2]: 16.9%

CCC(C)c1ccc(O)c(NC(=S)NC(=O)c2cccnc2)c1 (configuration not stated)
inhibition [1]: 99.4% (active)
inhibition [2]: 99.7%

CCOC(=O)COc1ccc2c(=O)c(-c3ccccc3F)coc2c1C
inhibition [1]: 77.2% (active)
inhibition [2]: 94.8%

CC(C)Cc1cc(C(=O)Nc2c(F)cc(F)cc2Br)no1
inhibition [1]: 22.3% (active)
inhibition [2]: 57.6%

Cc1cc(Cl)ccc1NC(=O)CCc1ccc(S(=O)(=O)NCC(C)C)cc1
inhibition [1]: 95.3% (active)
inhibition [2]: 83.6%

CCOC(=O)C1=C(c2ccc(C)cc2)C(=O)c2ccccc2C1=O
inhibition [1]: 14.4% (inactive)
inhibition [2]: 16.3%

c1ccc(CNc2nc(N3CCN(Cc4ccccc4)CC3)nc3ccccc23)cc1
inhibition [1]: -2.6% (inactive)
inhibition [2]: -0.535%

NC(=O)c1c(NC(=O)c2ccc([N+](=O)[O-])s2)sc2c1CCN(Cc1ccccc1)C2
inhibition [1]: 25.9% (inactive)
inhibition [2]: 2.21%

c1ccc(CCN(Cc2ccccc2)C2CCN(Cc3c[nH]c4ccccc34)CC2)cc1
inhibition [1]: 2.96% (inactive)
inhibition [2]: -21.5%
